Screening data as filed in PubChem.
G9a inh – qHTS Assay for Inhibitors of Histone Lysine Methyltransferase G9a | G9a H3K9 monomethylation, AlphaScreen, 2 h | 350,000 compounds, 8.8% hits | Histone-lysine N-methyltransferase EHMT2 (Homo sapiens), Q96KQ7 | Potency, µM (highest dose often 102 µM), for the others: top-dose activity, negative = inhibition, actives largely listed as inhibitors; further: on the % scale 0 is the no-effect control and ±100 the full control effect; nearly all actives have a fitted effect of over 75% in size
Target sequence (Q96KQ7 913-1193 limits assumed): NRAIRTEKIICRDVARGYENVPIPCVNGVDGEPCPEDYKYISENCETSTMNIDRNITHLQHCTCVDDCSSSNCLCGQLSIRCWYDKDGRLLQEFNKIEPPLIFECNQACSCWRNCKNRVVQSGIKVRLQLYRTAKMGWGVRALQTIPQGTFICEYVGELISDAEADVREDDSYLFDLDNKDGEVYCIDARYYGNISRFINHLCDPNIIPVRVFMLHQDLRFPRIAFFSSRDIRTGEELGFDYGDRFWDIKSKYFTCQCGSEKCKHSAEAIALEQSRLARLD
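Compounds were preincubated with 20 nM G9a for 15 min, after which biotinylated H3K9 peptide (500 nM) and SAM (20 uM) started a 2 h room-temperature reaction. Monomethylated product was quantified by antibody-based AlphaScreen chemiluminescence.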
HP1b binding inh – HTS for Inhibitors of HP1-beta Chromodomain Interactions with Methylated Histone Tails; Chromobox protein homolog 1 (Homo sapiens), P83916; AID 540317, 2011; Potency, µM (highest dose often 114 µM), without a hit: at the highest dose activity change, negative = inhibition, actives largely listed as inhibitors; AlphaScreen HP1-beta / biotin-H3K9me3 peptide binding; 390,000 compounds, 0.56% hits; further: nearly all actives have a fitted effect of over 70% in size
Target sequence (P83916 whole entry, looked up): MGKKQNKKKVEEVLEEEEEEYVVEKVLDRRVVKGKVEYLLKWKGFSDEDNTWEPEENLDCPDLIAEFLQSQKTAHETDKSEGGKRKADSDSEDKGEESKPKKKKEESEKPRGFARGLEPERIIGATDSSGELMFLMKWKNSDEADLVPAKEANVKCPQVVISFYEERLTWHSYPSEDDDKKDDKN
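HP1-beta protein (50 nM final) preincubated 30 min at room temperature with biotinylated H3(1-18)K9me3 peptide (50 nM) in PBS pH 7.4, 0.01% Tween-20, then compound added for 30 min. AlphaScreen streptavidin donor/nickel chelate acceptor beads (10 ug/mL final), 30 min dark, luminescence read.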
BAZ2B block – qHTS Assay for Inhibitors of BAZ2B; Bromodomain adjacent to zinc finger domain protein 2B (Homo sapiens), Q9UIF8; AlphaScreen BAZ2B-H3K14Ac peptide displacement; Potency, µM (titrated, usually from 114 µM), inactives show at the top dose activity change, negative = inhibition, actives largely listed as inhibitors; 360,000 compounds, 4.4% hits; AID 504333, 2011; further: on the % scale 0 is the no-effect control and ±100 the full control effect; nearly all actives have a fitted effect of over 60% in size
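Compounds, titrated to a top concentration of 110 uM, were incubated 30 min at room temperature with preformed BAZ2B/acetyl-K14 H3 peptide complex (50 nM each). Proximity signal was measured by AlphaScreen after 20 min with beads.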
JMJD2A Tudor inh – qHTS Assay for Inhibitors of JMJD2A-Tudor Domain; Potency, µM (series often up to 114 µM), inactives show top-dose activity change, negative = inhibition, usual class: inhibitors; 390,000 compounds, 4.4% hits; Lysine-specific demethylase 4A (Homo sapiens), O75164; AlphaScreen JMJD2A-Tudor / H3K4me3 peptide binding; further: on the % scale 0 is the no-effect control and ±100 the full control effect; nearly all actives have a fitted effect of over 50% in size
L3MBTL1 block – qHTS Assay for the Inhibitors of L3MBTL1; Lethal(3)malignant brain tumor-like protein 1 (Homo sapiens), Q9Y468; AlphaScreen L3MBTL1–H3K9me1 peptide binding; Potency, µM (doses to about 57.1 µM), for the others: top-dose activity, negative = inhibition, most hits filed as inhibitors; 230,000 compounds, 0.66% hits; AID 485360, 2010; further: on the % scale 0 is the no-effect control and ±100 the full control effect; nearly all actives have a fitted effect of over 60% in size
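First, the protein-peptide complex forms for 30 min at room temperature (L3MBTL1 50 nM, biotinylated H3K9me1 peptide 75 nM). Next, compounds are pin-transferred and incubated 30 min. Finally, AlphaScreen beads are added and read after 30 min.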
Sfp PPTase inh – qHTS Assay for Inhibitors of Bacillus subtilis Sfp phosphopantetheinyl transferase (PPTase); 4'-phosphopantetheinyl transferase ffp (Bacillus subtilis), Q9F4F7; Biochemical Sfp PPTase activity, qHTS; Potency, µM, without a hit: largest response in the series, negative = inhibition, hits mostly inhibitors; 310,000 compounds, 3.5% hits;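 further: the enzyme is Sfp with the accession as filed and its product quenches rhodamine fluorescence; 0% = enzyme reaction without inhibitor and -100% = no enzyme wells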
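Step 1, compound plus 15 nM Sfp-PPTase, 15 min, room temperature. Step 2, add rhodamine-CoA (5 uM) and BHQ-2-YbbR (12.5 uM). Step 3, read 525/598 nm fluorescence at 0 and 30 min.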
* = called active by the depositor; ? = inconclusive; · = not tested or not shown; ! = a repeat was not active; [ ] = another dose, or the depositor's remark. Shown are actives, neighbours in structure and some others; about 12% of the full set was active somewhere. The call rests on the fitted dose curve; in most records, active means well fitted curve in the direction sought with a large enough effect; inconclusive means small, poorly fitted or top-dose-only effect, or another doubt; inactive means no such curve, though single readings can be large; an effect the other way counts as inactive or inconclusive. Potency means the concentration at half of the fitted maximal effect.

SMILES	G9a inh	HP1b binding inh	BAZ2B block	JMJD2A Tudor inh	L3MBTL1 block	Sfp PPTase inh
CN(C)c1ccc(C(CNS(=O)(=O)c2ccc(Br)cc2)N2CCOCC2)cc1 (stereo unspecified)	?	?	45µM*	?	·	·
Cn1cc(C(c2ccccn2)c2cn(C)c3ccccc23)c2ccccc21	11%[12.7 µM]	?	35µM*	22µM*	·	9%
Cc1ccc(CN2C(=O)N/C(=C\c3ccc(N4CCOCC4)cc3)C2=O)cc1	-2%[59 µM]	19%	-11%	-9%	17%	9%
CC(C)(O)c1cc(=O)sc2nc3ccccc3n12	-7%[59 µM]	35%	-4%	-4%	3%	10%
CCc1ccc(NC(=O)N2c3ccccc3Sc3ccccc32)cc1	5%[59 µM]	30%	4%	3%	·	·
Fc1ccccc1C1c2cccn2CCN1C(=S)Nc1ccc(Br)cc1 (stereo unspecified)	25µM*	20%	-4%	-23%	-36%	20%
CCOC(=O)c1c(NC(=O)CSc2nnnn2-c2ccccc2OCC)sc2c1CC(C)(C)NC2(C)C	50µM*	-4%	-37%	-32%	-9%	·
O=C(O)c1ccccc1C(=O)NCc1ccc(F)cc1	-28%	10%	4%	-9%	3%	1%
Cc1cc(C(=O)Nc2ccccc2C(=O)O)ccc1NC(=O)COc1ccccc1Cl	22µM*	24%	-5%	-6%	·	6%
COCCSc1ccccc1C(=O)Nc1cc(C)ccn1	-22%	32%	5%	3%	6%	12%
Cc1ccc2oc3c(c(=O)c2c1)C(c1ccc(F)cc1)N(CCCN1CCOCC1)C3=O (stereo unspecified)	45µM*	·	-3%	·	·	?
COc1cccc2c1C(=O)c1c(O)c3c(c(O)c1C2=O)C[C@](O)(C(C)=O)C[C@H]3O[C@@H]1C[C@@H](N)[C@@H](O)[C@@H](C)O1	?	-11%	45µM*	?	-9%	·
NCCC[C@@H](CC(=O)N[C@@H]1CCCC[C@H]1C(=O)N[C@H](CC(=O)N[C@@H](CCC(=O)O)CC(=O)O)Cc1ccccc1)NC(=O)C[C@H](CO)NC(=O)[C@@H]1CCCC[C@H]1N	·	·	·	·	·	6%
CCOC(=O)c1c(C)[nH]c(C(=O)CSc2ccc(Cl)cc2)c1C	3%[59 µM]	13%	-2%	-3%	·	5%
Cc1nn(C(=O)c2cccc(Cl)c2)c(C)c1S(=O)(=O)N1CCOCC1	-17%[59 µM]	45%[57 µM]	7%	-2%	·	·
CCn1c(-c2nn(C)c(C)c2Cl)n[nH]c1=S	2.2µM*	38%	0%	?	3%	-3%
CC1(C)CC(NC(=O)c2ccccc2)CC(C)(C)N1	15%	5%	13%	7%	3%	10%
CCOC(=O)c1c(-c2cccs2)csc1N	50µM*	?	-38%	-35%	-18%	-21%
Cc1ccc(C(=O)COC(=O)CCC(=O)Nc2ccc(Oc3cc(C)ccc3C(C)C)cc2)cc1	?	19%	6%	-8%	·	·
CC(=O)N=c1c(C#N)cc2c(=O)n3cccc(C)c3nc2n1Cc1ccco1	?	40%	-37%	-17%	-22%	-21%
COc1cc([N+](=O)[O-])cc(/C=N/NC(=O)Cn2nc(C)cc2C)c1O	-14%	23%	71µM*	79µM*	?	-7%
CCC(=O)N1CCc2cc(S(=O)(=O)CCC(=O)Nc3ccc(F)c(F)c3)ccc21	5%	22%	56µM*	-23%	·	24%
O=c1cc(CN2CCN(c3ccccc3F)CC2)c2cc(O)c(-c3ccccc3)cc2o1	-12%	-12%	1%	89µM*	3%	6%
Cn1cccc1/C=N/N1CCN(Cc2cccc3ccccc23)CC1	25µM*	?	22µM*	32µM*	-18%	?
Cc1ccc(S(=O)(=O)N/N=C/c2cccc3c2OCCO3)cc1	10µM*	13%	-6%	-17%	8%	-5%
SMILES	G9a inh	HP1b binding inh	BAZ2B block	JMJD2A Tudor inh	L3MBTL1 block	Sfp PPTase inh
O=[N+]([O-])c1ccccc1C1Nc2cccc3cccc(c23)N1	2.8µM*	?	32µM*	40µM*	?	8.9µM*
Cc1ccc(-c2[nH]c3ccccc3c2C(C[N+](=O)[O-])c2ccco2)cc1 (stereo unspecified)	?	-7%	-2%	?	·	20%
COc1cccc(-c2csc(N3CCN(CC(=O)Nc4ccc5c(c4)OCO5)CC3)n2)c1	?	-19%	?	-33%	·	-5%
Cc1cccc(NC(=O)CCCCCn2c(=O)[nH]c3ccsc3c2=O)c1	-1%[59 µM]	12%	5%	-21%	·	·
COc1cc(C2OC(=O)c3c2ccc(OC)c3OC)ccc1O (stereo unspecified)	-4%[12.7 µM]	·	-3%	·	-1%	·
N#Cc1ccccc1S(=O)(=O)N1CCN(S(=O)(=O)c2ccc3c(c2)OCCO3)CC1	·	·	·	-12%	·	·
CCC(=O)c1ccc2c(c1)N(CCCN(C)C)c1ccccc1S2	14µM*!	5%	·	-32%	·	3%
Cc1nc(N)sc1-c1csc(Nc2ccccn2)n1	?	-46%	-38%	79µM*	-8%	56µM*
CCOC(=O)c1ccc(NC(=O)CN2c3ccccc3S(=O)(=O)c3ccccc32)cc1	-8%[59 µM]	58%	-24%	-33%	·	·
Cc1cc(C(=O)OCC(=O)N2CC(=O)Nc3ccccc32)c(C)n1-c1ccccc1	?	?	50µM*	56µM*	-2%	-8%
CC(=O)N(/N=C1/C(=O)Nc2ccccc21)c1ccccc1	14µM*	?	-37%	?	·	-19%
CCOC(=O)C1(C)NC(c2cccs2)C2C(=O)N(c3ccc(OC)cc3)C(=O)C21 (stereo unspecified)	4%	3%	2%	10µM*	1%	15%
COc1ccc(C(=O)N/C(=C/c2cccnc2)C(=O)Nc2cccc(C(C)=O)c2)cc1OC	0%[12.7 µM]	1%	3%	56µM*	·	17%
O=C(O)CCCCCCNS(=O)(=O)c1ccccc1	21%	25%	?	8%	·	-4%
C=CCn1c(CC#N)nnc1N1CCOCC1	?	21%	50µM*	?	21%	-9%
Cc1nc(Nc2cccc(Cl)c2)c2oc3ccccc3c2n1	71µM*	11%	-27%	-9%	·	-26%
